Inhibition data for four compounds are collected here from ChEMBL document CHEMBL1961873, “Compounds: GSK PKIS; Assays: Nanosyn kinase panel” (2012).

Assay [1] concerns the target Ribosomal protein S6 kinase alpha-6 (Homo sapiens) (UniProt Q9UK32). As to conditions: at 1 µM.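 Also: each value is a mean inhibition of RSK4 from a GSK PKIS panel screen.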
Assay [2] has as its target T1, Serine/threonine-protein kinase Sgk1 (Homo sapiens) (UniProt O00141).
T1 sequence (whole entry): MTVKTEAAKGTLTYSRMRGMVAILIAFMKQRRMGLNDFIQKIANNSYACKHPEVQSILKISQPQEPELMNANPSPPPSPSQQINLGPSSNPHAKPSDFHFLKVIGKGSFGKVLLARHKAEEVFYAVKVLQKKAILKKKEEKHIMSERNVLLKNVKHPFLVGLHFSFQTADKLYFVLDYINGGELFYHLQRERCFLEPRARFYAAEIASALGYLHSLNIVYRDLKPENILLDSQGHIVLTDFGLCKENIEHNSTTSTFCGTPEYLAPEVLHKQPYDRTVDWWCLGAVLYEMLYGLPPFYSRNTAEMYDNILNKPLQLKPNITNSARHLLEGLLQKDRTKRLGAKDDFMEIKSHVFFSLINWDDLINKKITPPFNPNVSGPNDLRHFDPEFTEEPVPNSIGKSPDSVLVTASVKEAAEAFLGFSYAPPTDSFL
As to conditions: at 0.1 µM.

Assay [3] addresses T1, Serine/threonine-protein kinase Sgk1 (Homo sapiens). Conditions: at 1 µM.
In assay [4] the target is T2, Serine/threonine-protein kinase Sgk2 (Homo sapiens) (UniProt Q9HBY8).
T2 sequence (whole entry): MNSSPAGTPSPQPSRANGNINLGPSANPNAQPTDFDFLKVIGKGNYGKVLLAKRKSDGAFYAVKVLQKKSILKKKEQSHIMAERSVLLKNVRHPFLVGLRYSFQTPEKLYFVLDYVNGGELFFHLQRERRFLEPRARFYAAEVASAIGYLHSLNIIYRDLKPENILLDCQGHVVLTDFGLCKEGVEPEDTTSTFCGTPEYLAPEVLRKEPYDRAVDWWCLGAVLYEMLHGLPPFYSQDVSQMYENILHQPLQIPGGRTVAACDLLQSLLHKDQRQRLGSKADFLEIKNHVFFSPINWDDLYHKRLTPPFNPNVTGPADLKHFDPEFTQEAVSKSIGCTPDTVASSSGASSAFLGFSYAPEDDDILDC
Conditions: at 0.1 µM.

Assay [5] deals with T2, Serine/threonine-protein kinase Sgk2 (Homo sapiens). As to conditions: at 1 µM.
The target of assay [6] is T3, Serine/threonine-protein kinase Sgk3 (Homo sapiens) (UniProt Q96BR1).
T3 sequence (whole entry): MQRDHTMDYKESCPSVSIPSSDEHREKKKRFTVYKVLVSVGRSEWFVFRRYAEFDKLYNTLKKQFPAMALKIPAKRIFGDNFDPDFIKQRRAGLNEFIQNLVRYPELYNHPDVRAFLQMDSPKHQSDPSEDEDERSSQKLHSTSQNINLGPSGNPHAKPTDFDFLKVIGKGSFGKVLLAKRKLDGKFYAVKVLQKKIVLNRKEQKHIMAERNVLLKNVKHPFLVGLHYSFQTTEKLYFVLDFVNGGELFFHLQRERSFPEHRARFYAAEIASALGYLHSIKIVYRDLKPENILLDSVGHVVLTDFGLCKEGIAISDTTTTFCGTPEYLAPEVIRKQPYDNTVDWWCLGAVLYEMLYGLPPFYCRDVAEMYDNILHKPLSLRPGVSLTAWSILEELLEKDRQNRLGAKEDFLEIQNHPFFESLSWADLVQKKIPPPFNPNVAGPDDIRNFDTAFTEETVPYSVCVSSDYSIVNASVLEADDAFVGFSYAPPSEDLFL
Conditions: at 0.1 µM.

The target in assay [7] is T3, Serine/threonine-protein kinase Sgk3 (Homo sapiens). As to conditions: at 1 µM.
Assay [8] deals with 5'-AMP-activated protein kinase catalytic subunit alpha-1 (Homo sapiens) (UniProt Q13131). As to conditions: at 0.1 µM.
For assay [9] the target is unchanged. As to conditions: at 1 µM.
The target of assay [10] is 5'-AMP-activated protein kinase catalytic subunit alpha-2 (Homo sapiens) (UniProt P54646). As to conditions: at 0.1 µM.
The target is the same in assay [11]. As to conditions: at 1 µM.
Assay [12] addresses T4, NUAK family SNF1-like kinase 1 (Homo sapiens) (UniProt O60285).
T4 sequence (whole entry): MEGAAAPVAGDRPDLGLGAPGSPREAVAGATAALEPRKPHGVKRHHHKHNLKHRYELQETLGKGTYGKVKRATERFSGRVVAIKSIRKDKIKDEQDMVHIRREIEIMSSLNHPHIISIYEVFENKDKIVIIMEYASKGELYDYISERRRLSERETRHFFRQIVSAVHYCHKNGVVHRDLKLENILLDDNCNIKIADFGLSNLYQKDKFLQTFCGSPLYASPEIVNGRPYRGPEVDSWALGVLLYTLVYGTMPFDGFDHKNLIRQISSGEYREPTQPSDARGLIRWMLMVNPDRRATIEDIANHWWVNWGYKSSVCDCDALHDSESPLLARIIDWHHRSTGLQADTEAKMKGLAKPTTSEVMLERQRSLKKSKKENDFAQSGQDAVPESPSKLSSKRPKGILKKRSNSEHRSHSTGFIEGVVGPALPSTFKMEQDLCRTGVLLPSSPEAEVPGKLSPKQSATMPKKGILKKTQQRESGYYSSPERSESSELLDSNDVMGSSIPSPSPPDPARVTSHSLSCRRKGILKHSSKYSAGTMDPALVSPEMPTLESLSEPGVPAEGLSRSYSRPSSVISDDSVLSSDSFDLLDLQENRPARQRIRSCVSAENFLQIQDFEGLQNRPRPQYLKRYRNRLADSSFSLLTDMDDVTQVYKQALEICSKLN
As to conditions: at 0.1 µM.

Assay [13] concerns the target T4, NUAK family SNF1-like kinase 1 (Homo sapiens). As to conditions: at 1 µM.
The target of assay [14] is T5, Serine/threonine-protein kinase BRSK1 (Homo sapiens) (UniProt Q8TDC3).
T5 sequence (whole entry): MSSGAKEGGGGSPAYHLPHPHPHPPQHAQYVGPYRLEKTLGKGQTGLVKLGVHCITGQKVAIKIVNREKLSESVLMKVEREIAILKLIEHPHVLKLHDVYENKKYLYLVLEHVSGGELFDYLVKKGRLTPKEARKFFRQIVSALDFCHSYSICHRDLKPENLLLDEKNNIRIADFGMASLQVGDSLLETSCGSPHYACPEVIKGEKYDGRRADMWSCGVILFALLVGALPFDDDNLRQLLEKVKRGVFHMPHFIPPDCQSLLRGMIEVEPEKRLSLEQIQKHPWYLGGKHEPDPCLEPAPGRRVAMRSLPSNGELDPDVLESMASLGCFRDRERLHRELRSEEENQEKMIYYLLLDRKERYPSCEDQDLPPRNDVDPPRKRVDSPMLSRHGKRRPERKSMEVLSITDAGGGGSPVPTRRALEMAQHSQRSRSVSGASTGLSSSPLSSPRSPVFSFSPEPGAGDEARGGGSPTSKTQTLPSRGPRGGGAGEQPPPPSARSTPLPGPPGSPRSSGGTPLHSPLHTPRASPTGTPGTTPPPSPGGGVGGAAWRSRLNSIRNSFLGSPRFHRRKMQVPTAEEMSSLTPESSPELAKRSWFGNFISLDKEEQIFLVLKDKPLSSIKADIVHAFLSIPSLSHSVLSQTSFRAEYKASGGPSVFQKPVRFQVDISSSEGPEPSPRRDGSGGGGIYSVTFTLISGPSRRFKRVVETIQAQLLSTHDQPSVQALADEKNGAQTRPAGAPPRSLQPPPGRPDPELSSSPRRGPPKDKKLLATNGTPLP
Conditions: at 0.1 µM.

In assay [15] the target is T5, Serine/threonine-protein kinase BRSK1 (Homo sapiens). Conditions: at 1 µM.
Assay [16] concerns the target T6, Serine/threonine-protein kinase BRSK2 (Homo sapiens) (UniProt Q8IWQ3).
T6 sequence (whole entry): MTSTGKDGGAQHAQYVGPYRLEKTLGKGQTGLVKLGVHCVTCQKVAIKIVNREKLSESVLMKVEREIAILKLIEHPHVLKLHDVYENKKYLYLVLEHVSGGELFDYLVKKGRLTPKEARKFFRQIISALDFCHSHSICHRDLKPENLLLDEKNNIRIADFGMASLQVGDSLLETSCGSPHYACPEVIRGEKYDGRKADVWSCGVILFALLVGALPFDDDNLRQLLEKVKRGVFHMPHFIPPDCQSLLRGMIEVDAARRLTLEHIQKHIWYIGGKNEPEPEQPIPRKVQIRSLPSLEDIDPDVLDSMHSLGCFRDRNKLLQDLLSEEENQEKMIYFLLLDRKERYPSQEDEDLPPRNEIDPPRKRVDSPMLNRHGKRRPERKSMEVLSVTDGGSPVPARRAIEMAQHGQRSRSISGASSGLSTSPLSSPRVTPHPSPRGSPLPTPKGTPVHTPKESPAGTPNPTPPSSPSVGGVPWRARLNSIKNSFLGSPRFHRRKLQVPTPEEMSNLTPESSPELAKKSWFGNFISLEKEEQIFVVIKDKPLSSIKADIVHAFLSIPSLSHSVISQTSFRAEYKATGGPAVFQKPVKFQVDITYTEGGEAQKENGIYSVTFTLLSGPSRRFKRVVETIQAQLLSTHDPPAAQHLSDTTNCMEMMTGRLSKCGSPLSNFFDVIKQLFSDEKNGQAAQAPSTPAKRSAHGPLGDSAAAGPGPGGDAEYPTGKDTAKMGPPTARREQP
Conditions: at 0.1 µM.

In assay [17] the target is T6, Serine/threonine-protein kinase BRSK2 (Homo sapiens). Conditions: at 1 µM.
The target of assay [18] is Calcium/calmodulin-dependent protein kinase type 1D (Homo sapiens) (UniProt Q8IU85). As to conditions: at 0.1 µM.
Assay [19] shares this target. Conditions: at 1 µM.
Assay [20] addresses Calcium/calmodulin-dependent protein kinase type II subunit alpha (Homo sapiens) (UniProt Q9UQM7). Conditions: at 0.1 µM.

Chain of Ribosomal protein S6 kinase alpha-6 (Homo sapiens) (Q9UK32 whole entry): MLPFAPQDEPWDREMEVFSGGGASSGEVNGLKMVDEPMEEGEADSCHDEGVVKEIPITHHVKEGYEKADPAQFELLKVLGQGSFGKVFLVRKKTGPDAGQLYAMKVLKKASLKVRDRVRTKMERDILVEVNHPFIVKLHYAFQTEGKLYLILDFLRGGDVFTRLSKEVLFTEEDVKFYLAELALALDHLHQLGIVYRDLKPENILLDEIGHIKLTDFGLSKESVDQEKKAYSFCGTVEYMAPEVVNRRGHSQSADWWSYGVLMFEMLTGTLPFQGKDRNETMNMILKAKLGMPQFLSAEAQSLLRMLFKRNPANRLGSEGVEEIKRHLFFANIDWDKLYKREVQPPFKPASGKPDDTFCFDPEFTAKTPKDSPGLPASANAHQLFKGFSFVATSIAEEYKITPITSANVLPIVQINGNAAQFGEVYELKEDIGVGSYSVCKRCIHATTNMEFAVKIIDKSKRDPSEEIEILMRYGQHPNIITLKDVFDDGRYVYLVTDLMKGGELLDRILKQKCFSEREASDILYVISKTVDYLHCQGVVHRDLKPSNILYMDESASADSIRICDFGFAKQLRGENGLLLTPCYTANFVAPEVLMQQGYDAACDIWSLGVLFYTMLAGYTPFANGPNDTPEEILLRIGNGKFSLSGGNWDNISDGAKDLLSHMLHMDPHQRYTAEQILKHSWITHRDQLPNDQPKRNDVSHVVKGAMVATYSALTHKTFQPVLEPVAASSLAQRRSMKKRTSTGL
Chain of 5'-AMP-activated protein kinase catalytic subunit alpha-1 (Homo sapiens) (Q13131 whole entry, looked up): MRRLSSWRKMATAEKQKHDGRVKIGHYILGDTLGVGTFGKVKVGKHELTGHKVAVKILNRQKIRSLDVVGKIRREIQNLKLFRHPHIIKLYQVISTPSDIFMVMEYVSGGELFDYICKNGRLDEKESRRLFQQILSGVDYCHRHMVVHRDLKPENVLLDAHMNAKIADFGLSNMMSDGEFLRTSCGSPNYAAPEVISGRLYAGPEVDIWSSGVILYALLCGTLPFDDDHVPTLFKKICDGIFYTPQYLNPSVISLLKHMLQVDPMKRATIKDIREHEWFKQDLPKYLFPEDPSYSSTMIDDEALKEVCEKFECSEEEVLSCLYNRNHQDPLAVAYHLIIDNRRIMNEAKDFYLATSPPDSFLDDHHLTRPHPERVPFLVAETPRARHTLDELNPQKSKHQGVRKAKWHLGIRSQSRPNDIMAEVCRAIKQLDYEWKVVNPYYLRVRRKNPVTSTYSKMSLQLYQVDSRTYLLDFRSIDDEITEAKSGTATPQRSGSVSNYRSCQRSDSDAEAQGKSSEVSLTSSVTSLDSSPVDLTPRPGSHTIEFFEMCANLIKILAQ
Chain of Calcium/calmodulin-dependent protein kinase type 1D (Homo sapiens) (Q8IU85 whole entry, looked up): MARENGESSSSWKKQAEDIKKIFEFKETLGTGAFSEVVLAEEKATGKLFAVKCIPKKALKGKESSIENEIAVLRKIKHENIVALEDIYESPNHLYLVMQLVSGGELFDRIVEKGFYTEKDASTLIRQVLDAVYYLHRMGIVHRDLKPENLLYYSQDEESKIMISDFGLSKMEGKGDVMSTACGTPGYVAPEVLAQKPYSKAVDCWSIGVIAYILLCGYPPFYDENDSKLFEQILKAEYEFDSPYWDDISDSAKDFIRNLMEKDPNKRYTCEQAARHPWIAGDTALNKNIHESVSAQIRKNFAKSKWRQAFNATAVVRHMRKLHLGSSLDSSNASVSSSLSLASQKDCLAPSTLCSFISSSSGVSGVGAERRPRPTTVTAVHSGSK
Chain of 5'-AMP-activated protein kinase catalytic subunit alpha-2 (Homo sapiens) (P54646 whole entry, looked up): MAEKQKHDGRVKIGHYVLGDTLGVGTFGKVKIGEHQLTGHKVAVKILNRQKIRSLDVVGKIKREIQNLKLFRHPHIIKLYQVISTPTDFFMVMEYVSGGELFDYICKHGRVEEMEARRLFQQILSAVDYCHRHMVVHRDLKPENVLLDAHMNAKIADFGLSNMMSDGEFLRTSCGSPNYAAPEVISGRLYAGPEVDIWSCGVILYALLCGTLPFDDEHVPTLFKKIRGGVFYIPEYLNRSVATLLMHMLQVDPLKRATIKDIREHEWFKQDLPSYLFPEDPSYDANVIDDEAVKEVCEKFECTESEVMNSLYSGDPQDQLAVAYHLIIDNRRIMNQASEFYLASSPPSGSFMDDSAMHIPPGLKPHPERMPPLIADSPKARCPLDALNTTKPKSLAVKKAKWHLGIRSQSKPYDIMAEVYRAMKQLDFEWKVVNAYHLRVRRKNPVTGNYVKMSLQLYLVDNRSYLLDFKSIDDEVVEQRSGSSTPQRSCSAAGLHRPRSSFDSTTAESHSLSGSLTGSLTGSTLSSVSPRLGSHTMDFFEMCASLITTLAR
Chain of Calcium/calmodulin-dependent protein kinase type II subunit alpha (Homo sapiens) (Q9UQM7 whole entry): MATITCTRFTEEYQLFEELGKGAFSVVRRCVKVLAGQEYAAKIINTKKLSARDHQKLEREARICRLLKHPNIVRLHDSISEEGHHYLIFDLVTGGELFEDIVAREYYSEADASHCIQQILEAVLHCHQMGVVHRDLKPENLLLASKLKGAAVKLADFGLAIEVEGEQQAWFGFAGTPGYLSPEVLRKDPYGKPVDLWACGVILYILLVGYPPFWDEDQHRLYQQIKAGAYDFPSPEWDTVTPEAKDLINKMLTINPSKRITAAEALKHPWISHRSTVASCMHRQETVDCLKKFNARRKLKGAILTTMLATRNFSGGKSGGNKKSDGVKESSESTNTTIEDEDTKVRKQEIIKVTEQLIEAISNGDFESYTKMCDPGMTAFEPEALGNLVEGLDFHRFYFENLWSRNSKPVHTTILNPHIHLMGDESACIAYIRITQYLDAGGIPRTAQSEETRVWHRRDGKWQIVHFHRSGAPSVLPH

For the compound `[O-][S+]1CCN(Cc2ccc(-c3ccc4ncnc(Nc5ccc(OCc6cccc(F)c6)c(Cl)c5)c4c3)o2)CC1`, the inhibition was 1.89% in assay [1]; 3.42% in assay [2]; 4% in assay [3]; -0.64% in assay [4]; 2.65% in assay [5]; 4.53% in [6]. In addition, the inhibition in assay [7] was 3.72%; in assay [8], 3.59%; in assay [9] it was 5.6%; in assay [10] it was 5.66%; in assay [11] it was 5.75%; in [12], 0.9%. The inhibition in [13] came to 3.1%; in [14], 1.17%; in assay [15], 3.09%; in assay [16], 3.06%; in [17] it was 4.57%; in assay [18], 0.83%. Moreover, the inhibition in assay [19] amounted to 1.18%; in [20], 3.06%.

On to `COc1cccc(-n2ncc3c(N/N=C/c4ccc(F)cc4)ncnc32)c1`, for which the inhibition turned out to be 1.84% in [1]; 4.27% in [2]; 5.6% in [3]; 2.15% in assay [4]; 0.76% in assay [5]; 4.84% in assay [6]. Moreover, the inhibition was 3.63% in [7]; 3.38% in assay [8]; 5.57% in assay [9]; -0.09% in assay [10]; 3.2% in assay [11]; 6.48% in [12]. Moreover, the inhibition in assay [13] was 16.9%; in assay [14], 1.24%; in assay [15] it was 12.1%; in assay [16], 5.29%; in [17] it was 17.8%; in assay [18], -0.29%. Besides, the results for the inhibition in [19] and in assay [20] were 1.05% and 3.15%, respectively.

Consider `CCN(CC)S(=O)(=O)c1ccc(OC)c(Nc2ncc(-c3ccccc3)o2)c1`, for which the inhibition in [1] is 2.89%; in assay [2], -0.03%; in [3], 3.29%; in [4], 0.96%; in assay [5] it was 1.93%; in assay [6], 4.69%. Also, the inhibition is 0.56% in assay [7]; 1.56% in assay [8]; 3.48% in assay [9]; -5.76% in assay [10]; 0.95% in assay [11]; 5.96% in [12]. Moreover, the inhibition in [13] is 3.38%; in [14], -0.07%; in assay [15], 0.94%; in assay [16], 3.36%; in [17] it was 6.08%; in assay [18], 0.13%. Besides, the values for the inhibition in assay [19] and in [20] were -0.06% and 3.02%, respectively.

In the case of `CNC(=O)c1cccc(C#Cc2cncnc2Nc2ccc(OCc3cccc(F)c3)c(Cl)c2)c1`, the inhibition was 0.05% in assay [1]; 1.16% in [2]; 0.62% in assay [3]; -0.28% in [4]; 0.71% in [5]; 0.18% in assay [6]. Further, the inhibition was 1.41% in [7]; 0.65% in assay [8]; 2.17% in assay [9]; -3.97% in assay [10]; 1.89% in assay [11]; 0.54% in assay [12]. In addition, the inhibition in [13] was 8.68%; in [14], -0.7%; in assay [15] it was 2.56%; in assay [16], 1.59%; in assay [17] it was 4.03%; in assay [18] it was -1.04%. Also, the inhibition in assay [19] is -0.89%; in assay [20], 1.34%.

A word on the inhibition: it is the relative decrease from the control value, in per cent.
